# A selection: hits, their analogues and other compounds. The true share with any hit is near 19%.
# HT1080 IDH1KD tx = kills HT-1080 cells with IDH1 knockdown; HT-1080 IDH1 knockdown viability, ATP luminescence, 48 h; actives 2% (n = 360,000); Potency, µM (doses to about 46.1 µM), without a hit: top-dose activity, negative = toxicity, usual class: cytotoxic; AID 686971;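 further: potency means the concentration at half of the fitted maximal effect; 0% = DMSO wells and -100% = cell-free medium wells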
#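 Luminescent ATP read-out (CellTiter-Glo, 10 min at room temperature) after 48 h compound exposure at 37 °C gave viability of IDH1-knockdown HT-1080 cells. Activity was normalised to DMSO and cell-free wells, then fitted as concentration-response curves.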
# HT1080-NT tox = kills 2HG-producing HT-1080-NT fibrosarcoma cells | actives 1.6% (n = 360,000) | Potency, µM (series often up to 46.1 µM), for inactives: top-dose activity, negative = less viability, actives largely listed as cytotoxic | HT-1080-NT fibrosarcoma viability, CellTiter-Glo ATP luminescence, 48 h;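 further: NT is the 2HG producing partner of a matched IDH1 knockdown line; potency means the concentration at half of the fitted maximal effect; 0% = DMSO-treated cells and -100% = media-only wells without cells; nearly all actives have a fitted effect of over 55% in size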
#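 Fibrosarcoma NT cells, 750 per well in 5% FBS RPMI, were exposed to compound for 48 hours. Viability: CellTiter-Glo luminescence.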
# IL-1B inflam inh = inflammasome signaling inhibition, IL-1 beta readout; actives 4.7% (n = 360,000); activity change, % at 57.5 µM; THP-1 LPS/ATP IL-1B secretion, AlphaLISA, 16 h; active compounds read low; in the data active means activity change below about -50%; inconclusive means mostly about -30% to -49%
#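 Secreted IL-1B measured by AlphaLISA bead assay after 16 h compound exposure of THP-1 cells; compounds (final up to 57.5 uM) added 1 h before LPS (250 ng/mL) and ATP (1.25 mM) stimulation; lower signal means less secretion.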
# DT40 TDP1 CPT = DT40-hTDP1 cell growth loss with CPT | chicken DT40 Tdp1-/-;hTDP1 cells + 20 nM CPT, ATP luminescence, 48 h | Potency, µM (top dose mostly 46.2 µM), without a hit: at the top dose activity change, negative = growth inhibition, usual class: inhibitors | actives 12% (n = 420,000) | AID 686979; further: potency means the concentration at half of the fitted maximal effect; nearly all actives have a fitted effect of over 55% in size
#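 Chicken DT40 Tdp1-/- cells complemented with human TDP1, 400 cells/well, exposed to compounds plus 20 nM camptothecin for at least 48 h at 37 C; viability read as ATP content by CellTiter-Glo luminescence.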
# TDP1 cell noCPT = qHTS for Inhibitors of human tyrosyl-DNA phosphodiesterase 1 (TDP1): qHTS in cells in absence of CPT; DT40 Tdp1-/- hTDP1 cells, no CPT, ATP luminescence, 48 h; Potency, µM (top dose mostly 46.2 µM), inactives show at the highest dose activity change, negative = growth inhibition, actives largely listed as inhibitors; actives 15% (n = 420,000); further: potency means the concentration at half of the fitted maximal effect; nearly all actives have a fitted effect of over 55% in size
#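 Seeded 400 DT40-hTDP1 cells/well (vehicle DMSO, no 20 nM CPT); pinned compounds; ≥48 hr at 37 °C; CellTiter-Glo luminescence as viability measure.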
# * = called active by the depositor; ? = inconclusive; / = no result shown. Unless noted, the call rests on the fitted dose curve; in most records, active means well fitted curve in the direction sought with a large enough effect; inconclusive means small, poorly fitted or top-dose-only effect, or another doubt; inactive means no such curve, though single readings can be large; an effect the other way counts as inactive or inconclusive. Unless noted, on the % scale 0 is the no-effect control and ±100 the full control effect.
SMILES,HT1080 IDH1KD tx,HT1080-NT tox,IL-1B inflam inh,DT40 TDP1 CPT,TDP1 cell noCPT
CCOc1ccc2nc(NC(=O)CS(=O)(=O)c3ccc(C)cc3)sc2c1,-6%,-2%,17,-14%,16µM*
CC(C)c1cccc(-c2ccc3c(c2)S(=O)(=O)c2cccc(C(=O)NC4CCCC4)c2C3=O)c1,9%,17%,14,?,-17%
CC(O)(c1ccc(F)c(F)c1)c1nc(/C=C/c2ccc(C(F)(F)F)cc2)cs1 (configuration not stated),?,?,-20,?,?
Cc1cc(NS(=O)(=O)c2ccc(NC(=O)COc3ccccc3[N+](=O)[O-])cc2)no1,1%,0%,11,1%,10%
Cc1nn(CC(=O)NCCCN2CCN(C)CC2)c(=O)c2cc(-c3ccccc3)nn12,12%,1%,-11,5%,16%
Cc1ccn2cc(C34CC5CC(CC(C5)C3)C4)nc2c1,-12%,-1%,-23,?,?
O=C(CCCN1C(=O)/C(=C/c2ccc(F)cc2)SC1=S)NC1CCS(=O)(=O)C1 (configuration not stated),-16%,-3%,19,18µM*,?
CCn1c(SCC(=O)Nc2ccc(C)c(C)c2)nnc1-c1nonc1NC(C)=O,/,/,/,?,-25%
CCC(=O)N1CCN(c2ccc(NC(=O)COc3cccc(C)c3C)cc2)CC1,-3%,18%,19,?,18µM*
CCc1cccc(-n2c(C)nc3c(cnn3-c3ccc(C)c(C)c3)c2=O)c1,/,/,/,-74%,23µM*
Cc1ccc(N(CC(=O)N2CCN(c3ccc(Cl)cc3)CC2)S(=O)(=O)c2c(C)noc2C)cc1,/,/,/,?,23µM*
c1ccc(C2=NNC(c3ccccn3)=NN2)nc1,-15%,-15%,?,9.2µM*,9.2µM*
O=C(c1ccco1)N1CCN(CCCCN2C(=O)c3ccccc3C2=O)CC1,0%,?,-69*,-15%,-2%
COc1ccccc1-c1sc2ccccc2c1-c1ccc2c(c1)OCCO2,-2%,21%,12,?,?
O=C(Nc1ccccc1N1CCOCC1)c1cccc(Oc2ccccc2)c1,-25%,-24%,?,?,?
CC(=NNC(=S)Nc1cccc(Cl)c1)c1ccccn1,?,18µM*,-88*,0.082µM*,0.021µM*
O=C(C[C@H]1C/C=C/CC[C@H](Cc2ccc(F)cc2)C(=O)O[C@H](c2ccccc2)CNC1=O)NCCO,-2%,-4%,9,?,?
CCN(C(=O)C(C)OC(=O)CCCNC(=O)c1ccc(Cl)cc1)c1ccccc1 (configuration not stated),1%,0%,-3,?,21µM*
Cc1nc2ccsc2c(=O)n1-c1cccc(Cl)c1,-11%,-14%,9,3%,-20%
C[C@@H]1CCCCO[C@@H](CN(C)S(=O)(=O)c2cccs2)[C@@H](C)CN([C@H](C)CO)C(=O)c2cc(NS(=O)(=O)c3ccccc3)ccc2O1,-14%,-23%,?,16µM*,8.2µM*
COc1cc(/C=C/C(=O)OCC(=O)NC(=O)NC(C)C)ccc1OCC#N,-8%,-12%,8,9%,?
O=C1c2ccccc2C(c2nnnn2-c2ccc3c(c2)OCCO3)N1CCCn1ccnc1 (configuration not stated),16%,0%,2,-1%,-13%
COc1ccc(CC(=O)Oc2cc(C)[nH]c(=O)c2[N+](=O)[O-])cc1,20%,18%,6,-13%,8%
CC(=O)Nc1ccc(-c2csc(NC(=O)CCNC(=O)c3ccco3)n2)cc1,-1%,1%,-17,-26%,?
COc1ccc(NC(=O)c2ccccn2)cc1S(=O)(=O)N1CCOCC1,-2%,-5%,-15,-18%,?
SMILES,HT1080 IDH1KD tx,HT1080-NT tox,IL-1B inflam inh,DT40 TDP1 CPT,TDP1 cell noCPT
O=C(Nc1ccc(SC(F)F)cc1)c1cc(-c2ccncc2)nc2ccccc12,?,-25%,-14,?,21µM*
COc1cccc(NC(=O)Cn2c(=O)n(CCC(=O)NCc3ccccc3OC)c(=O)c3ccccc32)c1,/,/,/,26µM*,?
COc1ccc(-n2c(SCC(=O)N3CCC(C)CC3)nc3c([nH]c4ccccc43)c2=O)cc1,/,/,/,-2%,2%
CC(C)(C)N(Cc1ccccc1)C(=O)COC(=O)c1ccccc1SCC(=O)N1CCCC1,-1%,-6%,-52*,?,?
COc1ccc([C@H]2/C=C\CN(Cc3ccc(N(C)C)cc3)[C@@H](C)C(=O)N2Cc2ccc(F)cc2)cc1,-2%,-1%,3,?,?
C=CCn1cnc2c(c1=O)c1nc3ccccc3nc1n2/N=C/c1ccccn1,0%,8%,-65*,16µM*,21µM*
Cc1ccsc1/C=N\NC(=O)c1n[nH]c2c1CCC2,7.3µM*,6.5µM*,9,3.3µM*,3.3µM*
Cc1ccc(C)c(-c2nnc(NC(=O)COc3ccccc3)o2)c1,1%,7%,11,?,?
CC(C)CC(=O)Nc1c2c(nn1-c1ccc(F)cc1)CS(=O)C2 (configuration not stated),-1%,3%,6,8%,5%
COc1ccc(C2=NC(C(F)(F)F)(C(F)(F)F)c3c(n(C)c(=O)n(C)c3=O)N2)cc1,-14%,-12%,-8,15µM*,18µM*
COc1ccc(C=NNC(=O)CCCC(=O)NN=Cc2ccc(OC)c(OC)c2)cc1OC,10%,4%,-1,?,-29%
O=S1(=O)c2c(Oc3cccc4ccccc34)cccc2OC(COCc2ccccc2)CN1C1CCCC1 (configuration not stated),2%,1%,22,6.5µM*,6.5µM*
CCOc1ccc2nc(N3CCCC(C(=O)NCCCN4CCOCC4)C3)sc2c1 (configuration not stated),-10%,-12%,-27,?,?
CC1CCC(NC(=O)COc2ccccc2C(N)=O)CC1 (configuration not stated),1%,1%,13,?,-1%
Cc1cc(Oc2ccc3ccccc3c2)nc(SCC(=O)c2ccccc2)n1,-18%,3%,12,21µM*,18µM*
Cc1ccc(-c2cc(C(=O)N/N=C/c3c[nH]c4ccccc34)[nH]n2)cc1,2.9µM*,?,0,2.3µM*,2.6µM*
O=C(COc1ccc(S(=O)(=O)N2CCOCC2)cc1Cl)NC1CCCCC1,-9%,-6%,-14,?,-21%
CCOc1ccc2nc(SCC(=O)N3CCCc4ccccc43)sc2c1,-7%,8%,31,?,?
Cc1c(C(=O)OC/C(O)=C(\C#N)c2nc3ccccc3[nH]2)oc2ccc(Br)cc12,0%,0%,34,-26%,?
Nc1[nH]c(C(=O)c2ccccc2)c(-c2c(F)cccc2F)c1C(=O)c1ccc(Cl)c(Cl)c1,?,?,-18,?,?
CCOc1ccc2[nH]c3c(NCCO)ncnc3c2c1,-6%,-10%,-26,-14%,1%
COC(=O)c1c(C)oc2ccc(N(C(=O)c3ccncc3)S(=O)(=O)c3ccc4ccccc4c3)cc12,?,?,24,23µM*,15µM*
